Assay outcomes (PubChem BioAssay)
TGFb inhibitor = qHTS for Inhibitors of TGF-b; Potency, µM (series often up to 46.1 µM), for inactives: top-dose activity, negative = inhibition, most hits filed as inhibitors; AID 588855, 2011; 410,000 tested, 1.2% active; HepG2 CAGA-GFP TGF-b/SMAD3 reporter, GFP fluorescence, 18 h; TGF-beta stimulated, 500 pg/mL final; also: potency is read from the fitted curve at half-maximal effect; % is scaled to controls: 0 for no effect and ±100 for the full control effect; nearly all actives have a fitted effect of over 65% in size
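Read-out: total well GFP (ex488/em500-530) summed from mean per-cell fluorescence. Cells: HEPG2 CAGA-GFP, 1% FBS DMEM, 18 h at 37 degrees C with 500 pg/mL final TGF-beta. Unstimulated wells served as the full-inhibition control; stimulated DMSO wells = 0%.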
IL1B secr inh = qHTS for Inhibitors of Inflammasome Signaling: IL-1-beta AlphaLISA Primary Screen; 360,000 tested, 4.7% active; THP-1 LPS/ATP IL-1B secretion, AlphaLISA, 16 h; stronger effect = lower value; activity change, % at 57.5 µM; in the data active = activity change below about -50%; inconclusive = mostly about -30% to -49%; also: % is scaled to controls: 0 for no effect and ±100 for the full control effect
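THP-1 cells pretreated 1 hr with compounds (up to 57.5 uM final), then stimulated with LPS (250 ng/mL final) plus ATP (1.25 mM final); secreted IL-1B measured by AlphaLISA after 16 hr, decreased signal indicating inhibition.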
HepG2 tox = qHTS for Inhibitors of TGF-b: Cytotox Counterscreen | HepG2 CAGA-GFP viability, ATP luminescence, 18 h | Potency, µM (doses to about 46.1 µM), for inactives: top-dose activity change, negative = cytotoxicity, hits mostly cytotoxic | 410,000 tested, 0.76% active; also: potency is read from the fitted curve at half-maximal effect
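CellTiter-Glo luminescence gave cytotoxicity after 18 hours at 37 degrees C. The cells were HepG2 CAGA-GFP in 1% FBS DMEM, stimulated with 500 pg/mL TGF-beta after compound addition. %Activity was normalised to no-cell wells (complete cell-killing) and DMSO (no toxicity), and curves were fitted and classified.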
TDP1 inh = qHTS Assay for Inhibitors of Tyrosyl-DNA Phosphodiesterase (TDP1). AID 485290, 2010. Tyrosyl-DNA phosphodiesterase 1 (Homo sapiens), Q9NUW8. 350,000 tested, 0.28% active. Potency, µM (doses to about 130 µM), inactives show top-dose activity change, negative = inhibition, most hits filed as inhibitors. recombinant TDP1, AlphaScreen DNA substrate cleavage; also: potency is read from the fitted curve at half-maximal effect; % is scaled to controls: 0 for no effect and ±100 for the full control effect; nearly all actives have a fitted effect of over 40% in size
Target sequence (Q9NUW8 whole entry, looked up): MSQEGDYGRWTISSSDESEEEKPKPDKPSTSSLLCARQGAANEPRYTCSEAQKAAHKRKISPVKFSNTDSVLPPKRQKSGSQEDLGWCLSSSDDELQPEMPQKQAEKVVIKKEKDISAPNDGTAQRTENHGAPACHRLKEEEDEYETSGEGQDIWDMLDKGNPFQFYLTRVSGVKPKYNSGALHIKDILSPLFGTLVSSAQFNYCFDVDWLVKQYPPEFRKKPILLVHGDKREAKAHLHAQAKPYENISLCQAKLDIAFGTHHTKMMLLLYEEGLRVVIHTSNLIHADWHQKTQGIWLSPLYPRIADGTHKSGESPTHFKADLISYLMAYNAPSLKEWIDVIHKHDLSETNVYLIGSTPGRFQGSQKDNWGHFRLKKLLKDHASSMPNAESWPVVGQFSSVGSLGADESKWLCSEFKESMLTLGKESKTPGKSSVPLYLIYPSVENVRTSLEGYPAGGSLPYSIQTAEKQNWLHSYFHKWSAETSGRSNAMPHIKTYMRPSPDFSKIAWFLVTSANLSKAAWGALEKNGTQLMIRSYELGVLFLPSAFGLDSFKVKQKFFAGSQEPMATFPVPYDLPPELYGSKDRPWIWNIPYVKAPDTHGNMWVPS
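Steps: enzyme plus compound, 15 min RT; add biotin/phosphotyrosine-FITC oligonucleotide (15 nM final), react 5 min; add donor/acceptor beads (10 ug/ml final), 10 min; read AlphaScreen. Tdp1 at 1 nM final.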
DT40 TDP1 no CPT = qHTS for Inhibitors of human tyrosyl-DNA phosphodiesterase 1 (TDP1): qHTS in cells in absence of CPT. Potency, µM (titrated, usually from 46.2 µM), for the others: at the highest dose activity change, negative = growth inhibition, usual class: inhibitors. DT40 Tdp1-/- hTDP1 cells, no CPT, ATP luminescence, 48 h. 420,000 tested, 15% active; also: potency is read from the fitted curve at half-maximal effect; % is scaled to controls: 0 for no effect and ±100 for the full control effect; nearly all actives have a fitted effect of over 55% in size
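Chicken DT40 Tdp1-/- cells stably complemented with human TDP1 were seeded at 400 cells/well with DMSO in place of 20 nM camptothecin. After compound pinning, cells grew at least 48 hr at 37 °C; viability read by CellTiter-Glo luminescence.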
DT40 TDP1 CPT = qHTS for Inhibitors of human tyrosyl-DNA phosphodiesterase 1 (TDP1): qHTS in cells in presence of CPT. 420,000 tested, 12% active. Potency, µM (highest dose often 46.2 µM), without a hit: top-dose activity change, negative = growth inhibition, hits mostly inhibitors. chicken DT40 Tdp1-/-;hTDP1 cells + 20 nM CPT, ATP luminescence, 48 h. AID 686979, 2013; also: potency is read from the fitted curve at half-maximal effect; % is scaled to controls: 0 for no effect and ±100 for the full control effect; nearly all actives have a fitted effect of over 55% in size
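Chicken DT40 Tdp1-/- cells stably complemented with human TDP1 were seeded at 400 cells/well in medium containing 20 nM camptothecin, exposed to pin-transferred compounds, and grown at 37 °C for at least 48 hr. Viability was read as ATP luminescence.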
Starred values were filed as active, the others as inactive; ? = inconclusive; · = no result shown; [ ] = dose if it differs, or a comment. An excerpt weighted towards active compounds, which were near 18% of everything screened. Unless noted, calls follow the shape of the dose curve; as a rule, active = well fitted curve in the direction sought with a large enough effect; inconclusive = small, poorly fitted or top-dose-only effect, or another doubt; inactive = no such curve, though single readings can be large; an effect the other way counts as inactive or inconclusive.

SMILES | TGFb inhibitor | IL1B secr inh | HepG2 tox | TDP1 inh | DT40 TDP1 no CPT | DT40 TDP1 CPT
O=C(O)c1cscc1-c1cccc2ccccc12 | -3.6% | 14.3 | -29.4% | · | -23.6% | -9.8%
O=C(c1cccc(F)c1)N1CCC[C@@]2(CCN(c3cccc(-c4ccccc4)c3)C2)C1 | · | · | · | · | 20.6µM* | 20.6µM*
Cc1nn2c(NCCOCCO)c3c(nc2c1-c1ccccc1)CCCC3 | -17.5% | ? | -34.6% | 4.8% | ? | -13.4%
Cc1cccc(NC(=S)N/N=C/c2ccc(Cl)c([N+](=O)[O-])c2)c1 | 0.0% | -1.1 | -8.6% | 1.0% | ? | ?
COc1cccc(CNC(=O)C(=O)NCC(c2ccc3c(c2)OCO3)N2CCOCC2)c1 (configuration not stated) | -22.5% | · | -43.6% | 6.6% | -28.7% | 0.0%
COP(=O)(OC)c1nc(-c2ccc(C)cc2)oc1N1CCCCC1 | -17.4% | ? | -20.3% | · | 14.6µM* | ?
COc1ccccc1N1CCN(C(=O)c2ccccc2N(C)S(=O)(=O)c2ccc(C)cc2)CC1 | 2.3% | 4.6 | 0.4% | 5.0% | 16.4µM* | ?
CCCCn1cnc2c(c(-c3ccccc3)c(-c3ccccc3)n2Cc2ccco2)c1=N | -9.7% | -72.9* | 2.9% | 4.8% | -16.2% | -2.8%
Cn1c(=O)c2cc(S(=O)(=O)Nc3cc(C(=O)O)cc(C(=O)O)c3)ccc2n(C)c1=O | -7.1% | 0.4 | -7.2% | 8.1% | -2.2% | -4.5%
C=CCN(c1ccccc1OC)S(=O)(=O)c1cccc(C(=O)NC2=NCCS2)c1 | -3.0% | -10.9 | -37.3% | -3.4% | 23.1µM* | ?
COc1ccc(-c2nc(C#N)c(N3CCc4ccccc4C3)o2)cc1OC | 8.0% | -52.0* | -21.4% | 3.8% | 13µM* | 29.1µM*
COc1ccc(-c2cc(C(=O)N3CCN(S(=O)(=O)c4ccccc4)CC3)[nH]n2)cc1 | 18.5% | -27.4 | 6.9% | · | ? | 20.6µM*
O=C(CN1CCCCC1)Nc1cccc(Cl)c1 | ? | -4.3 | 3.1% | 1.3% | -3.8% | -8.2%
COc1ccccc1C1CCN(C(=O)c2cccs2)CC1 | 0.0% | -53.5* | -5.6% | 6.8% | -18.6% | -11.2%
CCC(C)NC(=O)c1cc(-c2ccc3c(c2)OCO3)on1 (configuration not stated) | 2.1% | -1.7 | 1.0% | · | ? | 4.2%
COc1ccc(N2CCN(C(=O)Cc3csc(NC(=O)Nc4ccccc4OC)n3)CC2)cc1 | -20.8% | -18.5 | -28.8% | 8.2% | 16.4µM* | 16.4µM*
CCCn1c(CCC(=O)Nc2cc(OC)cc(OC)c2)nc2cccnc21 | 32.1% | · | -5.3% | 6.4% | 23.1µM* | ?
CCCN(CC(=O)Nc1ccccc1OC)C(=O)C1=COCCO1 | 12.2% | 0.0 | -2.6% | 1.3% | 2.7% | -12.5%
CN(C)CC[C@H](c1ccc(Br)cc1)c1ccccn1 | · | · | · | 3.9%[56.1 µM] | · | ·
CCN(CC)S(=O)(=O)c1cc(NC(=O)C(C)N(C)CC(=O)Nc2c(C)cccc2C)ccc1C (configuration not stated) | -16.0% | -3.3 | -8.7% | 5.8% | 18.4µM* | 25.9µM*
CC1CCCCC1N=C1NC(C)(C)CS1 (configuration not stated) | -2.7% | 37.7 | -1.5% | -0.5% | -2.8% | 4.4%
COc1ccc(Nc2nc(N)nc(N)c2S(=O)(=O)c2ccccc2)cc1 | -18.5% | · | -4.0% | 9.7% | · | ·
Cc1ccc(-n2nc3c(N4CCC(C(=O)NCc5ccccc5C)CC4)nnc(C)c3c2C)cc1 | 17.8µM* | -92.2* | -94.7% | -6.2% | ? | 13µM*
COc1ccc(CCNC(=O)CCCn2c(=O)c3ccccc3n(Cc3ccccc3C)c2=O)cc1OC | 3.8% | · | -0.5% | 7.3% | -1.7% | -24.1%
COc1cc(C2CC(=O)Oc3c2c(=O)[nH]c2ccccc32)cc(OC)c1OC (configuration not stated) | 17.7% | · | 8.0% | -0.6% | · | ·
SMILES | TGFb inhibitor | IL1B secr inh | HepG2 tox | TDP1 inh | DT40 TDP1 no CPT | DT40 TDP1 CPT
O=C(O)CCCN1C(=O)/C(=C\c2ccco2)SC1=S | 5.4% | ? | -17.7% | 22.4µM* | 12.9% | 3.8%
COc1cc(NC(=O)C2CCN(c3nc4ccccc4nc3C(F)(F)F)CC2)cc(OC)c1 | -9.6% | · | -15.8% | -2.6% | 25.9µM* | 16.4µM*
CCOc1ccc(C(=O)COC(=O)Cn2[nH]c(=O)c3ccccc3c2=O)cc1 | -6.9% | 8.0 | -23.8% | · | -2.9% | 2.4%
COc1ccc(C2=CC(=O)C[C@H](c3ccc(OC)c(OC)c3)C2)cn1 | ? | ? | 0.0% | 1.4% | ? | ?
CCOc1ccc2nc(N(CCN(C)C)C(=O)c3ccc4c(c3)CCCC4)sc2c1 | -11.2% | -64.7* | -45.1% | 12.9% | ? | ?
CC1C(=O)N2CCCc3cc(S(=O)(=O)N4CCN(c5cccc(Cl)c5)CC4)cc1c32 (configuration not stated) | -10.2% | -2.3 | 2.1% | -0.1% | -19.2% | -29.9%
COc1cc2nc(CN3CCN(S(=O)(=O)c4ccc(Br)cc4)CC3)[nH]c(=O)c2cc1OC | -11.6% | -10.4 | 6.2% | 1.1% | -10.6% | ?
COc1ccc(NC(=O)CSc2nnc(NC(=O)Nc3ccccc3)s2)cc1OC | 19.5% | · | 6.3% | -2.6% | 9.7% | 7.5%
CCN1C(=O)[C@H]2[C@H]3[C@H](O)[C@H](O)C/C(=N/OCC(C)C)[C@@H]3CC[C@@H]2C1=O | · | · | · | 10.1%[21 µM] | · | ·
CC(C=NNc1ccc([N+](=O)[O-])cn1)=Cc1ccccc1 | -9.4% | -9.3 | -0.8% | · | ? | ?
COc1ccc(Cl)cc1NC(=O)CSc1nc(=O)n(CCN(C)C)c2c1CCCC2 | -2.3% | ? | -58.4% | · | ? | 16.4µM*
CCC(C(=O)Nc1ccccc1C(=O)OC)n1c(C)c2cnn(-c3ccccc3)c(=O)c2c1C (configuration not stated) | -26.8% | · | -1.4% | 7.6% | ? | 25.9µM*
COc1ccc(CNCC(=O)Nc2cc(C)nn2-c2nc(C)cc(C)n2)cc1OC | -6.4% | -4.0 | 7.0% | 0.0% | 8.2µM* | 9.2µM*
COc1ccc(Cl)cc1NC(=O)NCCn1c(=O)oc2ccc(C)cc21 | ? | · | -9.6% | 4.7% | ? | ?
